# Experimental data published in PMC7862700, “An all-to-all approach to the identification of sequence-specific readers for epigenetic DNA modifications on cytosine”.
# Assays:
# Assay in all cases: DAPPL (digital affinity profiling via proximity ligation, sequencing); 10 mM Tris-HCl pH 7.5, 50 mM NaCl, 1 mM DTT, 4% glycerol, room temperature, 30 min; GST-TFs on glutathione beads, 16-mer random dsDNA library, 0.1% formaldehyde crosslink after washing; high values mean tight binding
# [1] = target: T1, FLI1 (Homo sapiens, UniProt Q01543 1-452); conditions: protein: recombinant; tags: N-terminal GST; dsDNA, one strand shown
# T1 sequence: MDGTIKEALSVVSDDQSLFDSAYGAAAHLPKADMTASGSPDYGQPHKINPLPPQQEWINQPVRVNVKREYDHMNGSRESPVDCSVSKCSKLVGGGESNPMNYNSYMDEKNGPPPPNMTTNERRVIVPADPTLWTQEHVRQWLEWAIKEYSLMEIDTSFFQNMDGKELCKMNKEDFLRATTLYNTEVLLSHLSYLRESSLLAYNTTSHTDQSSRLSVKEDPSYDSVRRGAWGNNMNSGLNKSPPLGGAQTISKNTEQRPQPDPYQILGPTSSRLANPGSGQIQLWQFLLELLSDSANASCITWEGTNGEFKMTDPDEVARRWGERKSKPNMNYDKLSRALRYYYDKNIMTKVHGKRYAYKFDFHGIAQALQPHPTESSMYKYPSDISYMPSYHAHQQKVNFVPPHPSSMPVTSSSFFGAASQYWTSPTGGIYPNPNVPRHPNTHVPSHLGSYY
# Procedure, shortened: (§1)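 In yeast, human transcription factors were expressed with a GST fusion, then pulled down on glutathione beads and given DNA barcodes. Pooled with a tag-only sample, they were exposed to 200 nmole of a 16-mer random double-stranded DNA library (Tris/NaCl/DTT/glycerol buffer, room temperature, 30 min), washed, crosslinked with 0.1% formaldehyde, proximity-ligated using BsaI/T4 ligase for 1 h at 37 °C, PCR-amplified and read on an Illumina NextSeq500. Each hexamer's frequency of reads for a factor, divided by the matching frequency for the tag-only sample, gives the binding signal.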
# [2] = target: T2, ELK1 (Homo sapiens, UniProt P19419 1-428); conditions: protein: recombinant; tags: N-terminal GST; dsDNA, one strand shown
# T2 sequence: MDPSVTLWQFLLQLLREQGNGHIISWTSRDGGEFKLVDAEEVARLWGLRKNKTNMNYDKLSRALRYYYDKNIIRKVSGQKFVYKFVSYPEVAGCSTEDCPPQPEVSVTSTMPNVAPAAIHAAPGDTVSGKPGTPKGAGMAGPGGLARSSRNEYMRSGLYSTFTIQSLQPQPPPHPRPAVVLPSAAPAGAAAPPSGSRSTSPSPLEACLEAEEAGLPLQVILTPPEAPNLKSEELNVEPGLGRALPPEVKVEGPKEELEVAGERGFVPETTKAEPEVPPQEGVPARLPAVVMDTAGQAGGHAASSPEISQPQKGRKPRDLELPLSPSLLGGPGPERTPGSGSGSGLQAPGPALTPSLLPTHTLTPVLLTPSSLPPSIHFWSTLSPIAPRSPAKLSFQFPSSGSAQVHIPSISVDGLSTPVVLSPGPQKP
# Procedure, shortened: as §1
# [3] = target: T3, GABPA (Homo sapiens, UniProt Q06546 1-454); conditions: protein: recombinant; tags: N-terminal GST; dsDNA, one strand shown
# T3 sequence: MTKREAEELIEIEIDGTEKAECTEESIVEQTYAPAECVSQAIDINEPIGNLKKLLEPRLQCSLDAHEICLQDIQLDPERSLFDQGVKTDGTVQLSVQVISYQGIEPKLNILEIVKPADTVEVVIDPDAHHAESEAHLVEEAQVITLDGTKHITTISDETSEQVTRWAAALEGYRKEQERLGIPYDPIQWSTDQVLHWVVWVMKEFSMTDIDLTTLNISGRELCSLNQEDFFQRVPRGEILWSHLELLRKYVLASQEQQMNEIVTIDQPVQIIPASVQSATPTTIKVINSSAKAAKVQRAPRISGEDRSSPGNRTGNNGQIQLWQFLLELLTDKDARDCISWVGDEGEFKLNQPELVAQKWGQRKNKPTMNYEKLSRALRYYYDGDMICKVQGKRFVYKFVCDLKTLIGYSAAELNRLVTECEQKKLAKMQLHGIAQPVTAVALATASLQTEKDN
# Procedure, shortened: as §1
# [4] = target: T4, ERG (Homo sapiens, UniProt P11308 1-479); conditions: protein: recombinant; tags: N-terminal GST; dsDNA, one strand shown
# T4 sequence: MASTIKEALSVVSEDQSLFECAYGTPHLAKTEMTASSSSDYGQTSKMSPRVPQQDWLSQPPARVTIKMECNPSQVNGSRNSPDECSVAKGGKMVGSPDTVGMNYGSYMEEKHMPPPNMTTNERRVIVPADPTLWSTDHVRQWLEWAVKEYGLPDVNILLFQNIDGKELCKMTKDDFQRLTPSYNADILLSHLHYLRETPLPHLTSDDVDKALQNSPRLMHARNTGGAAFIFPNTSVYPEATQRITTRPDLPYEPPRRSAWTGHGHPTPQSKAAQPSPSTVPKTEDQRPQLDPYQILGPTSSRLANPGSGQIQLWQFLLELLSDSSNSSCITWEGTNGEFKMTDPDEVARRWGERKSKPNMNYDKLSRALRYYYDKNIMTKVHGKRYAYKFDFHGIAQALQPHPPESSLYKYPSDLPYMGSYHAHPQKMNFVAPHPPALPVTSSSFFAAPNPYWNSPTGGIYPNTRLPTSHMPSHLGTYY
# Procedure, shortened: as §1
# [5] = target: ELF1 (Homo sapiens, UniProt P32519 1-619); conditions: protein: recombinant; tags: N-terminal GST; dsDNA, one strand shown
# ELF1, sequence (P32519 whole entry): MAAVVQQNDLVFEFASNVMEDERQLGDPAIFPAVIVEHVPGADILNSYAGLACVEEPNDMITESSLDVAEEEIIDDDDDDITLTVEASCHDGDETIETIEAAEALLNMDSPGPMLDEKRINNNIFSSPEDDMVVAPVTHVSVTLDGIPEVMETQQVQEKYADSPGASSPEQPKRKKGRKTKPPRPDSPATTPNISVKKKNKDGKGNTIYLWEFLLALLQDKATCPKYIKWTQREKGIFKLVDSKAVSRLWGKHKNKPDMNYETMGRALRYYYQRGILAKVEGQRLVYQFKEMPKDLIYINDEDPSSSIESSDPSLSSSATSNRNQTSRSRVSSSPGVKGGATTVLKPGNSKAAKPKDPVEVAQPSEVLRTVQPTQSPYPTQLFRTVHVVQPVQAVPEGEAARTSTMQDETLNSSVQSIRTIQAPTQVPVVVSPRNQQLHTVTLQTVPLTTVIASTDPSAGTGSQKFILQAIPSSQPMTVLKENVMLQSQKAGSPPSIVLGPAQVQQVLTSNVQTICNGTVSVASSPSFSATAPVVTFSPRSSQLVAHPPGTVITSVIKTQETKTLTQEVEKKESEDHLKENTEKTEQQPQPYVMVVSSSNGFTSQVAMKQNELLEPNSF
# Procedure, shortened: as §1
# [6] = target: T5, EHF (Homo sapiens, UniProt Q9NZC4 1-300); conditions: protein: recombinant; tags: N-terminal GST; dsDNA, one strand shown
# T5 sequence: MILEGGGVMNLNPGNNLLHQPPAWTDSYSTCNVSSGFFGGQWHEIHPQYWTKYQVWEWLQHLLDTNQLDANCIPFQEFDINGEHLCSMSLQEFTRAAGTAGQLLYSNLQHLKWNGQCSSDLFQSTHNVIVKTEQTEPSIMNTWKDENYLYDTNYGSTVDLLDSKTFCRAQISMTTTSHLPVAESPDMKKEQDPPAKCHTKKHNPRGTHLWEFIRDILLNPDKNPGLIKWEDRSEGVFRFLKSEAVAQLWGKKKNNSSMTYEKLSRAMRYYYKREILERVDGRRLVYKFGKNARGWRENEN
# Procedure, shortened: as §1
# [7] = target: SPI1 (Homo sapiens, UniProt P17947 1-270); conditions: protein: recombinant; tags: N-terminal GST; dsDNA, one strand shown
# Procedure, shortened: as §1
# [8] = target: SPIB (Homo sapiens, UniProt Q01892 1-262); conditions: protein: recombinant; tags: N-terminal GST; dsDNA, one strand shown
# SPIB, sequence (Q01892 whole entry): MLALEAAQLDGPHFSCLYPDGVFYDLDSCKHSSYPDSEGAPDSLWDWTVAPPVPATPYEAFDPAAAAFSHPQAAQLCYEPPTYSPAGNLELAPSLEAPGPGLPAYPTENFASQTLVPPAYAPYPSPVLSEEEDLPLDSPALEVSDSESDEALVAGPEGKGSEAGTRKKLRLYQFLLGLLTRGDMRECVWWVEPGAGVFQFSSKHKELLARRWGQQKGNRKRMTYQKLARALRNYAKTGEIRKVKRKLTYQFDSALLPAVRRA
# Procedure, shortened: as §1
# [9] = target: T6, ELK3 (Homo sapiens, UniProt P41970 1-407); conditions: protein: recombinant; tags: N-terminal GST; dsDNA, one strand shown
# T6 sequence: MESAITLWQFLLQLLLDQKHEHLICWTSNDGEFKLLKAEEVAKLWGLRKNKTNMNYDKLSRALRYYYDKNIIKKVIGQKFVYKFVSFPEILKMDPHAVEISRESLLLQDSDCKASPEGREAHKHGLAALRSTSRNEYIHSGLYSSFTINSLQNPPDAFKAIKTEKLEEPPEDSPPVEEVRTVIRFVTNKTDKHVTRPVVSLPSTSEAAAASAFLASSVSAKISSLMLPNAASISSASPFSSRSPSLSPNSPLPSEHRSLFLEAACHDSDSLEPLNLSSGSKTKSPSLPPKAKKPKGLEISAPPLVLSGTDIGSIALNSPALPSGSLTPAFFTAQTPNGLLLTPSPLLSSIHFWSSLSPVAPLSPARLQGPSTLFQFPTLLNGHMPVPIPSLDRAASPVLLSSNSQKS
# Procedure, shortened: as §1
# [10] = target: T7, FEV (Homo sapiens, UniProt Q99581 1-238); conditions: protein: recombinant; tags: N-terminal GST; dsDNA, one strand shown
# T7 sequence: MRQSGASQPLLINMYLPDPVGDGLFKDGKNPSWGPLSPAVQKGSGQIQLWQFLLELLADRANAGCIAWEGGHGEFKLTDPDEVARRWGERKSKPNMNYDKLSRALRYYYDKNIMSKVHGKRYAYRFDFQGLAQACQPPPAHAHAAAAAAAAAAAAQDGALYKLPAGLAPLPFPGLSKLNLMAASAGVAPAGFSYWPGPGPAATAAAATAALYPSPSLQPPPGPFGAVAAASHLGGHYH
# Procedure, shortened: as §1
# [11] = target: ETV5 (Homo sapiens, UniProt P41161 1-510); conditions: protein: recombinant; tags: N-terminal GST; dsDNA, one strand shown
# ETV5, sequence (P41161 whole entry): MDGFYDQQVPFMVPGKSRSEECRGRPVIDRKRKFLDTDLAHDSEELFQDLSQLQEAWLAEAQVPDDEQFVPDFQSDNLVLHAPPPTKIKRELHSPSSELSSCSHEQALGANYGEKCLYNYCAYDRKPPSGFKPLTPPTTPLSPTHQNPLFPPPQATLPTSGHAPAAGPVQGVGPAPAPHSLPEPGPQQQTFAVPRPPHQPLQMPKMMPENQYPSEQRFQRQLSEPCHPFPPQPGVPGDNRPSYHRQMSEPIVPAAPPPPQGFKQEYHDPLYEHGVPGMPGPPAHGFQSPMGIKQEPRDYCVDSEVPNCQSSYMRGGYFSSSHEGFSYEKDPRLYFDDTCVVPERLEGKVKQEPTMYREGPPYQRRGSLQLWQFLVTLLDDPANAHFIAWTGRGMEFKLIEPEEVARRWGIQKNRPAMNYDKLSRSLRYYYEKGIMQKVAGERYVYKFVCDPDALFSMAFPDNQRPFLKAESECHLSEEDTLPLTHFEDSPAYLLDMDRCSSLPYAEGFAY
# Procedure, shortened: as §1
# [12] = target: HSF1 (Homo sapiens, UniProt Q00613 1-529); conditions: protein: recombinant; tags: N-terminal GST; chain copies: 3; dsDNA, one strand shown
# HSF1, sequence (Q00613 whole entry): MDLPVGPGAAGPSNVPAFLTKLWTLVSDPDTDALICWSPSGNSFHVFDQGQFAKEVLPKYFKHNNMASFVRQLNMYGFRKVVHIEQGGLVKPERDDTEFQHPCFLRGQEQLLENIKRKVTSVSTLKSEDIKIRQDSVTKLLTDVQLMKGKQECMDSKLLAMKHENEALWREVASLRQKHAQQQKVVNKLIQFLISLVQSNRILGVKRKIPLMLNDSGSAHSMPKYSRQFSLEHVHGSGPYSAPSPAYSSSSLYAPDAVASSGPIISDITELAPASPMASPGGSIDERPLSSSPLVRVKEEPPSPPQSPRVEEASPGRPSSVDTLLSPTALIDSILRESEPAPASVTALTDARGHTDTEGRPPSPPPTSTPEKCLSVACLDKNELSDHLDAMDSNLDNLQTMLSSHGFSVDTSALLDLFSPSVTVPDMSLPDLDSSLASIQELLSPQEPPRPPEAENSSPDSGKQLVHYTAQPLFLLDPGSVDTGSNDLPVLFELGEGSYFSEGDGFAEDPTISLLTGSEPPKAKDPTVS
# Procedure, shortened: as §1
# [13] = target: T8, SPIC (Homo sapiens, UniProt Q8N5J4 1-248); conditions: protein: recombinant; tags: N-terminal GST; dsDNA, one strand shown
# T8 sequence: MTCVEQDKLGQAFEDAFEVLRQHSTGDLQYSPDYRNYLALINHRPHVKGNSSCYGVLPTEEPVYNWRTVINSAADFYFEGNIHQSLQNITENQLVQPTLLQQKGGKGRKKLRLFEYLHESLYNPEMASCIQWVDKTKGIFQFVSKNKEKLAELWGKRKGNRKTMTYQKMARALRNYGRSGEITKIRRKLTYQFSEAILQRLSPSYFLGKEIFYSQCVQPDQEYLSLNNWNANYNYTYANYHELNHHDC
# Procedure, shortened: as §1
# [14] = target: ELF4 (Homo sapiens, UniProt Q99607 1-663); conditions: protein: recombinant; tags: N-terminal GST; dsDNA, one strand shown
# ELF4, sequence (Q99607 whole entry): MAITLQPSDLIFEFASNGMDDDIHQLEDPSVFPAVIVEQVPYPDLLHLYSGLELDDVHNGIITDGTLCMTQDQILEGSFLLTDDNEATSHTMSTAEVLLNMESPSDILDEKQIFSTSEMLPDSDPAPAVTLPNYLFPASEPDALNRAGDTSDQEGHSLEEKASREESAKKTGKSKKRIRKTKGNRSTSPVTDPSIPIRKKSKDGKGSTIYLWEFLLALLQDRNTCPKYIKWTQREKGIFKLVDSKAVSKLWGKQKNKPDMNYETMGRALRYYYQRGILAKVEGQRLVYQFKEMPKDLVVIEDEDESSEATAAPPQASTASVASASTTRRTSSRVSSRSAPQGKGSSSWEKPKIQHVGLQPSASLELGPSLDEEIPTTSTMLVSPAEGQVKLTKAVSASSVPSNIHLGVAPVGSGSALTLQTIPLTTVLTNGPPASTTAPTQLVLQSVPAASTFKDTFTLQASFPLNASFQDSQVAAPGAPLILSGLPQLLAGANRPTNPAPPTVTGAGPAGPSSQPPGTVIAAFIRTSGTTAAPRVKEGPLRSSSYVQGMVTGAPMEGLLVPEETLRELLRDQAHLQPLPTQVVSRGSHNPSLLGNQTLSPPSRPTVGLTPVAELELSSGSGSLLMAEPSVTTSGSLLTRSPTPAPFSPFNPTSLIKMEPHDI
# Procedure, shortened: as §1
# [15] = target: T9, ELK4 (Homo sapiens, UniProt P28324-2 1-405); conditions: protein: recombinant; tags: N-terminal GST; dsDNA, one strand shown
# T9 sequence: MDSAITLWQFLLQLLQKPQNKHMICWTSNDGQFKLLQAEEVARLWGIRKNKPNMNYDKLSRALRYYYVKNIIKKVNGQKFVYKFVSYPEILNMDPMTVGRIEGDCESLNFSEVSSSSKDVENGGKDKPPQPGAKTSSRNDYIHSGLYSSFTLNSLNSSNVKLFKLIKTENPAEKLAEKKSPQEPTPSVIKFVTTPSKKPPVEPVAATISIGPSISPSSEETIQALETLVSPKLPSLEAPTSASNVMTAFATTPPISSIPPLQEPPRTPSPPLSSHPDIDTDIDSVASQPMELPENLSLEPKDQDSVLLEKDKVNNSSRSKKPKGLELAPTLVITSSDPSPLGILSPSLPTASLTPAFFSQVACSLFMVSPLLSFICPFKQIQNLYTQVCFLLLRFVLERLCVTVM
# Procedure, shortened: as §1
# [16] = target: T10, ETV2 (Homo sapiens, UniProt O00321 1-342); conditions: protein: recombinant; tags: N-terminal GST; dsDNA, one strand shown
# T10 sequence: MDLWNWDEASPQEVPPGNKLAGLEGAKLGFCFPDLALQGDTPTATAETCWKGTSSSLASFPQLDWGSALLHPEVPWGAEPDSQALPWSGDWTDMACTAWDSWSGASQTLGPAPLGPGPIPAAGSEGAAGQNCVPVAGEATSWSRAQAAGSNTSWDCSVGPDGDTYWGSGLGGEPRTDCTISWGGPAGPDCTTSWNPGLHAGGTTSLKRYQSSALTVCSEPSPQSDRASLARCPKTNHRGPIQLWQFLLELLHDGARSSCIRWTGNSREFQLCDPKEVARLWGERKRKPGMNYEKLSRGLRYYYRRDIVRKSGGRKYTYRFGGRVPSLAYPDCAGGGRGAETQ
# Procedure, shortened: as §1
# [17] = target: T11, ELF3 (Homo sapiens, UniProt P78545 1-371); conditions: protein: recombinant; tags: N-terminal GST; dsDNA, one strand shown
# T11 sequence: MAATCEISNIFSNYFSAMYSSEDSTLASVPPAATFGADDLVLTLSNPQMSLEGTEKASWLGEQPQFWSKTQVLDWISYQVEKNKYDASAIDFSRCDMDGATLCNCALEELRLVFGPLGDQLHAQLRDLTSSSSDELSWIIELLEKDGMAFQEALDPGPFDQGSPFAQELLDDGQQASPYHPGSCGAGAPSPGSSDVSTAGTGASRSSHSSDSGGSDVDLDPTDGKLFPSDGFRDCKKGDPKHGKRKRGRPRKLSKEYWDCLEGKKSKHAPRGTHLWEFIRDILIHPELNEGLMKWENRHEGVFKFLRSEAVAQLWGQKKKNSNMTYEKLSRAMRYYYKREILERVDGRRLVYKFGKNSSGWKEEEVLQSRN
# Procedure, shortened: as §1
# [18] = target: CRX (Homo sapiens, UniProt O43186 1-299); conditions: protein: recombinant; tags: N-terminal GST; dsDNA, one strand shown
# CRX, sequence (O43186 whole entry): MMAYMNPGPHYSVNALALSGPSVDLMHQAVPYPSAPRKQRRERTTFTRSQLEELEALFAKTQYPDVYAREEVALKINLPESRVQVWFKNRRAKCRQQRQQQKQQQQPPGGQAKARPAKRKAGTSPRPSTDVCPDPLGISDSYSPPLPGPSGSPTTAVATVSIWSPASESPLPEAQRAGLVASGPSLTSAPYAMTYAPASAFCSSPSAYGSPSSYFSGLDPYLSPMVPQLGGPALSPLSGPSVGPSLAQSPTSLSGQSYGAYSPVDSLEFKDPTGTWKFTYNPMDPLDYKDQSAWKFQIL
# Procedure, shortened: as §1
# [19] = target: ETV1 (Homo sapiens, UniProt P50549 1-477); conditions: protein: recombinant; tags: N-terminal GST; dsDNA, one strand shown
# ETV1, sequence (P50549 whole entry): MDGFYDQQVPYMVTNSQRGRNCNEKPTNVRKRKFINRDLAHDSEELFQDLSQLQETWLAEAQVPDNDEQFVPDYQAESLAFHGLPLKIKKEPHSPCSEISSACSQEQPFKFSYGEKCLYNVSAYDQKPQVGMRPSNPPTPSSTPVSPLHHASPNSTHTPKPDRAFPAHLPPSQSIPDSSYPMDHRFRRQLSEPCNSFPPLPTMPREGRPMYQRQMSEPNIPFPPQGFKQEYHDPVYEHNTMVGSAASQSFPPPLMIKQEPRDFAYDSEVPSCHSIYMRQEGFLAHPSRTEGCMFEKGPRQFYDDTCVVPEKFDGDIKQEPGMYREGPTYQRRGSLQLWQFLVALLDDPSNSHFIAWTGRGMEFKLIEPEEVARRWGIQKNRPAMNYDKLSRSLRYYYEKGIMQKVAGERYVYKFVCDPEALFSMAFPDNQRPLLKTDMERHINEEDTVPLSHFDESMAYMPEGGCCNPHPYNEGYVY
# Procedure, shortened: as §1
sequence,measurement,setting,value
ATTCAT,binding signal,[1],"1.28 fold enrichment (6-mer frequency, TF over GST control)"
same,binding signal,[2],"1.12 fold enrichment (6-mer frequency, TF over GST control)"
same,binding signal,[3],"1.14 fold enrichment (6-mer frequency, TF over GST control)"
same,binding signal,[4],"1.16 fold enrichment (6-mer frequency, TF over GST control)"
same,binding signal,[5],"1.16 fold enrichment (6-mer frequency, TF over GST control)"
same,binding signal,[6],"1.12 fold enrichment (6-mer frequency, TF over GST control)"
same,binding signal,[7],"1.15 fold enrichment (6-mer frequency, TF over GST control)"
same,binding signal,[8],"1.21 fold enrichment (6-mer frequency, TF over GST control)"
same,binding signal,[9],"1.19 fold enrichment (6-mer frequency, TF over GST control)"
same,binding signal,[10],"1.11 fold enrichment (6-mer frequency, TF over GST control)"
same,binding signal,[11],"1.21 fold enrichment (6-mer frequency, TF over GST control)"
same,binding signal,[12],"1.12 fold enrichment (6-mer frequency, TF over GST control)"
same,binding signal,[13],"1.24 fold enrichment (6-mer frequency, TF over GST control)"
same,binding signal,[14],"1.17 fold enrichment (6-mer frequency, TF over GST control)"
same,binding signal,[15],"1.18 fold enrichment (6-mer frequency, TF over GST control)"
same,binding signal,[16],"1.15 fold enrichment (6-mer frequency, TF over GST control)"
same,binding signal,[17],"1.22 fold enrichment (6-mer frequency, TF over GST control)"
same,binding signal,[18],"1.16 fold enrichment (6-mer frequency, TF over GST control)"
same,binding signal,[19],"1.18 fold enrichment (6-mer frequency, TF over GST control)"
